From PubChem
Pol iota inh: inhibitors of human DNA polymerase iota; Q9UNA4; Pol iota fluorescent replication assay, 10 min; Potency, µM (doses to about 115 µM), actives largely listed as inhibitors; 390,000 tested, 1% active; AID 588590
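Pol iota at 10 nM preincubated 15 min with compounds at room temperature; reaction started with fluorescent substrate, 50 nM final. Fluorescence read kinetically at 0 and 10 min; buffer-only wells as negative control.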
POLK inh: inhibitors of human DNA polymerase kappa; Q9UBT6; purified Pol kappa, fluorescent DNA synthesis assay, 10 min; Potency, µM (doses to about 107 µM), actives largely listed as inhibitors; 400,000 tested, 0.53% active
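Kinetic fluorescence screen: compound preincubated 15 min RT with 10 nM enzyme; 50 nM substrate (final) initiates; reads at 0/10 min.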
TDP1 block: inhibitors of human tyrosyl-DNA phosphodiesterase TDP1; Potency, µM (highest dose often 130 µM), most hits filed as inhibitors; recombinant TDP1, AlphaScreen DNA substrate cleavage; AID 485290; 350,000 tested, 0.28% active; Q9NUW8; further: nearly all actives have a fitted effect of over 40% in size
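E. coli-derived human Tdp1, 1 nM final. Cpd preinc 15 min RT; substrate 15 nM final, 5 min RT; AS bead mix 10 ug/ml final, 10 min RT. Signal loss = tyrosine-FITC cleavage. No-enzyme wells = max signal.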
POLB inh: inhibitors of human DNA polymerase beta; Potency, µM (series often up to 114 µM), usual class: inhibitors; P06746; 340,000 tested, 1.3% active; Pol beta primer extension/strand displacement, fluorescence kinetic
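Curves were derived by four-parameter Hill fits of normalized qHTS data. The kinetic fluorescent primer-extension read was taken at 0 and 10 min after 50 nM substrate, following a 15 min room-temperature preincubation of 10 nM enzyme with compounds.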
Pol eta inh: blocks human DNA polymerase eta activity | Q9Y253 | recombinant Pol eta, fluorescent DNA replication assay | Potency, µM (highest dose often 114 µM), hits mostly inhibitors | 390,000 tested, 1.2% active | AID 588591
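Fluorescent replication assay: 50 nM final substrate added after a 15 min room-temperature compound preincubation with 10 nM enzyme. Signal taken at 0 min and again at 10 min.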
FEN1 inh: human FEN1 inhibition | P39748 | Recombinant FEN1 flap cleavage, fluorescence, 15 min | Potency, µM (highest dose often 114 µM), usual class: inhibitors | 390,000 tested, 0.35% active; further: nearly all actives have a fitted effect of over 65% in size
Target sequence (P39748 whole entry, looked up): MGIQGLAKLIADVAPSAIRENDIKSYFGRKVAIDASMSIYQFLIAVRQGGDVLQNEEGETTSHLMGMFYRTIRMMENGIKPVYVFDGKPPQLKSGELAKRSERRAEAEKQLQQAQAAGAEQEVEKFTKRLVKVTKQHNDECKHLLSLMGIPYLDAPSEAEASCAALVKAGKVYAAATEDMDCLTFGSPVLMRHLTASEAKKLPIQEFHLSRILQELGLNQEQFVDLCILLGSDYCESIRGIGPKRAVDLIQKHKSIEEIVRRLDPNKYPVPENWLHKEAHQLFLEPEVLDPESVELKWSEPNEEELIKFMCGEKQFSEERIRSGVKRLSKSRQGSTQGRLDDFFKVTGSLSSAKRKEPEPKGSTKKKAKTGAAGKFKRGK
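Compounds are tested as a concentration series against 10 nM FEN1; after a 15 min room-temperature preincubation, 50 nM substrate starts cleavage, with plate reads at 0 and 15 min. Normalized responses are fitted by a Hill equation.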
Numbers stand for hits; i = inactive; ? = inconclusive; nt = not tested or not shown; ! = not active in a repeat; [ ] = another dose, or the depositor's remark. Shown are actives, neighbours in structure and some others; about 2.4% of the full set was active somewhere. The call rests on the fitted dose curve; in most records, active means well fitted curve in the direction sought with a large enough effect; inconclusive means small, poorly fitted or top-dose-only effect, or another doubt; inactive means no such curve, though single readings can be large; an effect the other way counts as inactive or inconclusive.

SMILES	Pol iota inh	POLK inh	TDP1 block	POLB inh	Pol eta inh	FEN1 inh
O=C(NNC(=O)c1cccs1)c1ccc(Cl)nc1	i	i	89.1µM	nt	i	i
CN(C)c1ccc(/C=C/c2ccnc3ccc(-c4ccccc4)cc23)cc1	i	i	nt	nt	nt	i
COc1cc(/C=C2\CC/C(=C\c3cc(OC)c(OC)c(OC)c3)C2=O)cc(OC)c1OC	i	i	i	i	i	i
Cc1ccccc1C(=O)NCC(=O)OC(C(=O)Nc1cc(C(F)(F)F)ccc1Cl)c1ccccc1 (stereo unspecified)	nt	nt	i	nt	nt	nt
CCOc1cc(/C=C(\C#N)C(=O)Nc2cccc(C(=O)O)c2)cc(Br)c1OC(=O)c1ccc(OC)cc1	?	?	i	16µM	79µM	i
CS(=O)(=O)N1N=C(c2ccccc2)CC1c1ccc2c(c1)OCO2 (stereo unspecified)	i	i	i	?	32µM	i
N#Cc1c(SCC(=O)Nc2ccccc2C(F)(F)F)sc2c(O)cc(=O)[nH]c12	31.6µM	?	i	i	?	i
CCN(c1ccccc1)c1nnc(NC(=O)Nc2ccc(C)cc2)s1	i	i	i	?	i	i
Cc1nc(N2CCN(C)CC2)c2nnn(Cc3ccccc3)c2n1	i	i	nt	nt	nt	i
Cc1cccc(NC(=O)COC(=O)c2ccc3c(=O)n4c(nc3c2)CCC4)c1	i	i	i	i	i	i
CC(/C=N/NC(=O)Cc1cccn1C)=C\c1ccco1	44.7µM	?	nt	?	?	i
Nc1ccc(/C=C/c2nccc3ccccc23)cc1	?	i	nt	nt	nt	i
O=c1c(-c2ccccc2)coc2cc(O)cc(O)c12	nt	1.8µM	i	nt	nt	nt
Cn1c(=O)c(-c2ccc(F)cc2)nc2cnc(N3CCOCC3)nc21	nt	i	nt	nt	nt	nt
CCN(CC)S(=O)(=O)c1cc(NC(=O)c2ccc3c(c2)NC(=O)C(C)S3)ccc1C (stereo unspecified)	i	i	i	nt	56µM	i
CCCC1=NN2C(=N)/C(=C\c3ccc(OCCOc4ccc(NC(C)=O)cc4)c(OC)c3)C(=O)N=C2S1	i	i	nt	?	79µM	i
O=C(N/N=C/c1cccc(OC2CSC2)c1)c1ccccc1O	?	i	nt	44.7µM	?	i
O=C1C(=O)c2ncccc2-c2cccnc21	nt	8.9µM	nt	nt	nt	nt
Cc1ccc(C(C)C)c(OCCSc2nc(-c3ccccc3F)nc3cc(=O)[nH]n23)c1	?	i	nt	16µM	?	?
Cc1ccc(Nc2nc(C#N)nc(NC3CCCC3)n2)cc1	nt	nt	i	nt	nt	nt
CC(C)CCCC(C)CCCC(C)CCCC(C)C(=O)O (stereo unspecified)	nt	30µM	i	nt	nt	nt
CCC(NC(=O)CCc1c(C)c2cc3c(C)c(C)oc3cc2oc1=O)C(=O)N[C@@H](Cc1ccccc1)C(=O)O (stereo partly specified)	i	i	nt	32µM	?	i
CCN(CC)C(=O)c1sc2c(c1C)c(=O)n(Cc1ccccc1)c(=O)n2Cc1c(C)cc(C)cc1C	i	i	i	?	i	i
CSc1ccc(-c2nc3cccc(C)n3c2Nc2ccc3c(c2)OCO3)cc1	i	i	i	i	i	i
Brc1ccc[n+](CCc2ccccc2)c1	i	i	nt	nt	nt	i
SMILES	Pol iota inh	POLK inh	TDP1 block	POLB inh	Pol eta inh	FEN1 inh
O=C(Nc1ccc2oc(-c3ccc(Cl)c(Cl)c3)nc2c1)c1ncn[nH]1	?	?	i	11µM	?	i
CCOc1cc(Br)cc(C(c2c(C(=O)O)[nH]c3ccccc23)c2c(C(=O)O)[nH]c3ccccc23)c1O	i	?	nt	?	79.4µM	?
CCCCOC(=O)CSC1=C(C#N)C(c2ccccc2OCC)C(C#N)C(=O)N1 (stereo unspecified)	79.4µM	i	i	i	i	i
NC(=O)[C@@H]1CCCNc2c(I)cc([N+](=O)[O-])cc2C(=O)N[C@@H](CCC(=O)O)C(=O)N[C@@H](CO)C(=O)N1	i	i	i	i	i	i
Cc1ccc(C)n1-c1ccc(C(=O)O)cc1	nt	nt	7.94µM	3.16µM	nt	nt
Cc1ccc(-c2nc3ccccc3[nH]2)cc1NC(=O)COc1cccc(C)c1C	89µM	i	i	i	i	i
COc1cccc(NC(=O)Cn2c(=O)n(CCc3cccc(C)c3)c(=O)c3ccccc32)c1	89.1µM	i	i	i	i	?
Cc1nn(-c2ccc(F)cc2)c(-n2cccc2)c1C(=O)N1CCN(c2ccccc2F)CC1	i	i	i	i	i	i
Cc1ccc(Cl)c(NC(=O)Nc2csc3c2CCCC3)c1	i	i	i	i	i	i
CCOc1ccc(/C=C2\SC(=S)N(CCC(=O)Nc3ccc(C(=O)O)cc3)C2=O)cc1	i	i	nt	i	?	?
CCCCCCCCCCCCCCCC[n+]1cccc2ccccc21	?	i	i	i	i	79µM
CC(CNC(=O)c1ccc2c(c1)nc1n2CCOC1)c1ccccc1 (stereo unspecified)	i	i	i	i	i	i
